Calls of active or inactive are those of the source.
Experiments:
[1] = tested on: PRMT1 (protein arginine N-methyltransferase 1); experiment: small molecules binding arginine methyltransferase PRMT1 – biochemical, small-molecule microarray, 635 nm fluorescence, primary screen (AID 1088); details: higher = more signal;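 also: binding of Prmt1 protein to compounds spotted on small-molecule microarray slides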
[2] = growth effects on S. cerevisiae YJM789 – YJM789 clinical isolate, OD600, 24 h, basal, primary screen (AID 1089); details: higher = more signal, called active from +8 up or from −8 down;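 also: growth of clinical yeast isolate S. cerevisiae YJM 789 seeded 1000 cells per well; test concentration not given here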
[3] = S. pombe growth modifiers, basal conditions – strain 972, OD600, 24 h, no modulator, primary screen (AID 1090);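 also: basal condition with compound alone and no growth modifier present; test concentration not given here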; details: S. pombe 972 growth, higher = more signal, called active from +8 up or from −8 down
[4] = budding yeast growth modifiers under rapamycin – strain BY4716, OD600, 96 h, primary screen (AID 1091); also: test concentration not given here; details: S. cerevisiae BY4716 + rapamycin, higher = more signal, called active from +8 up or from −8 down
[5] = target: Torsin-1A-interacting protein 2 (Homo sapiens) (UniProt Q8NFQ8); experiment: small molecules binding lysate-expressed LULL1 – cell lysate, human LULL1 lysate, 635/667 nm fluorescence, primary screen (AID 1092); details: small-molecule microarray, hLULL1 lysate binding, 635 nm fluorescence; higher = more signal;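 also: probe is lysate of COS7 cells overexpressing human LULL1; score merges per-feature 667 nm fluorescence with signal-to-noise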
Chain of Torsin-1A-interacting protein 2 (Homo sapiens) (Q8NFQ8 whole entry, looked up): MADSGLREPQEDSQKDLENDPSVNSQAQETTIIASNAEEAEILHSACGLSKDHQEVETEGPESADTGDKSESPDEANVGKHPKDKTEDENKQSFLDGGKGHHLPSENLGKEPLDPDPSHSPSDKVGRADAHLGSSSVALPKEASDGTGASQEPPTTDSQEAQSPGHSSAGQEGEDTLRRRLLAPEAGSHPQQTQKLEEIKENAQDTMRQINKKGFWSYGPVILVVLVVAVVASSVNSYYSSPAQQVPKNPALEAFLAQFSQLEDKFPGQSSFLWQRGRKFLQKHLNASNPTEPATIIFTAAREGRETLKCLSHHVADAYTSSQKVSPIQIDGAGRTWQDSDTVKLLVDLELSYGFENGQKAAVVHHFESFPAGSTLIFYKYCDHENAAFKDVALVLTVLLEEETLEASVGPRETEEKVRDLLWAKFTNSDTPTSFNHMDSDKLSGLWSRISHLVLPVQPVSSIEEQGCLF

[6] = optical density change of DRC41 E. coli – strain DRC41, OD650, 24 h, E. coli filamentation project, primary screen (AID 1093);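 also: MC1000 strain lacking acrAB efflux and sulA so SOS filamentation is blocked; test concentration not given here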; details: E. coli DRC41 growth, higher = more signal, called active from +8 up or from −8 down
[7] = probe aLefty2 binding to arrayed compounds – biochemical, biotinylated probe, 635/667 nm fluorescence, primary screen (AID 1094); details: small-molecule microarray, higher = more signal;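 also: score merges spot fluorescence near 667 nm with spot signal-to-noise ratio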
[8] = tested on: Noggin (protein binding on small-molecule microarray); experiment: small molecules binding Noggin protein – biochemical, 635/667 nm fluorescence, primary screen (AID 1095); details: 635 nm fluorescence, higher = more signal;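 also: score merges 667 nm feature fluorescence with signal to noise over triplicate slides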
[9] = target: Neurogenic locus notch homolog protein 3 (Homo sapiens) (UniProt Q9UM47); experiment: small molecules binding NOTCH3 protein – biochemical, 635/667 nm fluorescence, primary screen (AID 1096); details: small-molecule microarray, 635 nm fluorescence, higher = more signal
Chain of Neurogenic locus notch homolog protein 3 (Homo sapiens) (Q9UM47 whole entry, looked up): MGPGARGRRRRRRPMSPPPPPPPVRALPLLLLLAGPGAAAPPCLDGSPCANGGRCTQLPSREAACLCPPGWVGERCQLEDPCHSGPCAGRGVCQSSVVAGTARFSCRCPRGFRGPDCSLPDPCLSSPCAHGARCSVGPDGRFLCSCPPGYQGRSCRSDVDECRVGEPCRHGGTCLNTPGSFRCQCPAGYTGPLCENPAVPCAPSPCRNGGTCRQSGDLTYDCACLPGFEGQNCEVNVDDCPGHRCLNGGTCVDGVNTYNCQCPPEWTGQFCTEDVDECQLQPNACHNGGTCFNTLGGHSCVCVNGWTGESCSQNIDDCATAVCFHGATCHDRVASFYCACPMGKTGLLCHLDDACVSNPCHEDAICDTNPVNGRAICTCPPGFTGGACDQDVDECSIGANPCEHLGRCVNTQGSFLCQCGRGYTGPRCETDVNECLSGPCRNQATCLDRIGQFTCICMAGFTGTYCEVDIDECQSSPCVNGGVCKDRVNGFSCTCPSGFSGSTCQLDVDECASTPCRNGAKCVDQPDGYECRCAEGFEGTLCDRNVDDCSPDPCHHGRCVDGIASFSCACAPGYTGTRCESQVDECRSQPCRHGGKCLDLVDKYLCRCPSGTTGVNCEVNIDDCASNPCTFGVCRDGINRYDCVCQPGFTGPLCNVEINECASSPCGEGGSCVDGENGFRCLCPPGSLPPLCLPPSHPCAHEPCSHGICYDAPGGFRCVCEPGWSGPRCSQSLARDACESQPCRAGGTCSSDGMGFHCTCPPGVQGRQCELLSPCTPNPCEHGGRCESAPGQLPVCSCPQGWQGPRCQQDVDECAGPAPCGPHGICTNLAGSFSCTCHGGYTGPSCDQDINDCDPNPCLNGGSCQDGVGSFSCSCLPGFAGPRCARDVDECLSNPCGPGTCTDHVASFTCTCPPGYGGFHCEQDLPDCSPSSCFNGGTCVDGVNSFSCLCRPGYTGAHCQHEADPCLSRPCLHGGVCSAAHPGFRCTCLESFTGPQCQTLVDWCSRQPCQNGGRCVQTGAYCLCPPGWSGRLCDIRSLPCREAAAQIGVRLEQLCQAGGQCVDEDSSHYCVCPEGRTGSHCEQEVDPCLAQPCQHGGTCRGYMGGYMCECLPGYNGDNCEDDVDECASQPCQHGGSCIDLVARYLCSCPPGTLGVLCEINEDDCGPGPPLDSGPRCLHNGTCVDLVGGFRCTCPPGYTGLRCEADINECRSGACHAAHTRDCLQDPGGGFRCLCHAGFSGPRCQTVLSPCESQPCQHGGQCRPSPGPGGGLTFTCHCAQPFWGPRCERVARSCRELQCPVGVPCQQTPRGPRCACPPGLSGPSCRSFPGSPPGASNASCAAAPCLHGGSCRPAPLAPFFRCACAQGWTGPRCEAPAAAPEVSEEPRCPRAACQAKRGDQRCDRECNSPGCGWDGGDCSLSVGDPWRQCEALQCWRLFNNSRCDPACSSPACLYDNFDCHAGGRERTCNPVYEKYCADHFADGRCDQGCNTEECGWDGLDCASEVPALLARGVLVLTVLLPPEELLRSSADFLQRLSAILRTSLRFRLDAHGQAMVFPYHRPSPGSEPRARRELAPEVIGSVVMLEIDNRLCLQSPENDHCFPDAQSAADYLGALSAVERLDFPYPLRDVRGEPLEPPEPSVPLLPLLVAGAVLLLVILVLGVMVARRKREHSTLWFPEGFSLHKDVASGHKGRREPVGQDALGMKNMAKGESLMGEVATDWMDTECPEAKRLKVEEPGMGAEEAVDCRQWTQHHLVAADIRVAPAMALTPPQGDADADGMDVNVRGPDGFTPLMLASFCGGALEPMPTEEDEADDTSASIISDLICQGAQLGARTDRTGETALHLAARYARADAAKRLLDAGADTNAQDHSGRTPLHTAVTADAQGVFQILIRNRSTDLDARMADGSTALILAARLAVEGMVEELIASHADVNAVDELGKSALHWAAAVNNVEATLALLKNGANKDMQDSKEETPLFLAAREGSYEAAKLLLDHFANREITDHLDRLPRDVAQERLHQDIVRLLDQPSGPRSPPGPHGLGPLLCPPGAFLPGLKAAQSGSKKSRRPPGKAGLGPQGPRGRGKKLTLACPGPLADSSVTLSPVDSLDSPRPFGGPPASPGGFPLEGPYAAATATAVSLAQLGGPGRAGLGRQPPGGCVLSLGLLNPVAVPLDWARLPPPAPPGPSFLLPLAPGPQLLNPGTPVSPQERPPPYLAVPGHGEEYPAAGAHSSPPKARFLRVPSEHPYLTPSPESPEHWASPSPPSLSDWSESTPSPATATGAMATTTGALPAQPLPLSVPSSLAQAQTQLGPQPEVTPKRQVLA

[10] = probe aEGFR binding to arrayed compounds – biochemical, biotinylated probe, 635/667 nm fluorescence, primary screen (AID 1097); details: small-molecule microarray, higher = more signal;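 also: probe is a biotinylated anti-EGFR antibody binding compounds printed on slides; score combines fluorescence near 667 nm and signal to noise of each spot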

| Structure (SMILES) | composite z-score [1] | z-score [2] | z-score [3] | z-score [4] | composite z-score [5] | z-score [6] | composite z-score [7] | composite z-score [8] | composite z-score [9] | composite z-score [10] |
| --- | --- | --- | --- | --- | --- | --- | --- | --- | --- | --- |
| COc1cc(C(O)C2C=CC3C(=O)N(c4ccccc4)C(=O)C3N2Nc2ccc(C#N)cc2)cc(OC)c1OC (stereo not given) | 1.54 | -0.531 (inactive) | 0.849 (inactive) | 1.75 (inactive) | 3.84 | -1.27 (inactive) | 0.368 | -0.0742 | 1.03 | 0.273 |
| CCCCCN1CC=CC23O[C@@H]4/C=C\CCC(C)OC(=O)C4[C@H]2C(=O)N(CCCCCO)[C@@H]3C1=O (stereo not given in full) | -0.103 | -1.46 (inactive) | -0.773 (inactive) | -1.39 (inactive) | -1.94 | 2.19 (inactive) | -0.0491 | -0.0687 | 0.0156 | -0.149 |
| C=CCNC(=O)[C@@H]1[C@H]2C(=O)O[C@H](c3ccccc3)[C@H](c3ccccc3)N2[C@H](c2ccccc2OCCO)[C@@]12C(=O)Nc1ccc(C#CC3=CCCCC3)cc12 | 1.55 | 1.05 (inactive) | -3.5 (inactive) | 2.87 (inactive) | 2.75 | 1.47 (inactive) | 0.058 | 0.983 | 1.11 | -0.0185 |
| C[C@]1(C(=O)NCc2ccccc2)c2ccccc2C(=O)N(Cc2cc(F)cc(C(F)(F)F)c2)[C@H]1c1ccc(CO)cc1 | 0.113 | 0.328 (inactive) | -0.325 (inactive) | -0.0212 (inactive) | 2.68 | 0.808 (inactive) | -0.0508 | -1.67 | -1.37 | -0.253 |
| CCCCCCCCCCC(O)C1C=CC2C(=O)N(Cc3ccccc3)C(=O)C2N1n1cnnc1 (stereo not given) | 1.14 | 0.187 (inactive) | -0.25 (inactive) | -0.976 (inactive) | 2.75 | -1.45 (inactive) | 0.326 | -0.331 | 0.55 | 0.0773 |
| CCOC(=O)C1=CC[C@@H](c2ccccc2)N(S(=O)(=O)c2ccc(C)cc2)[C@H]1C(=O)OCC | 0.334 | 0.19 (inactive) | 0.572 (inactive) | 1.94 (inactive) | 1.14 | 0.157 (inactive) | 0.415 | 0.0818 | 0.0539 | 0.202 |
| C=C(CCCC)C(=O)CC[C@H](OC(=O)c1cccnc1)c1cccc(OCCO)c1 | 1.3 | 1.61 (inactive) | -0.86 (inactive) | 1.13 (inactive) | 1 | 0.241 (inactive) | -0.141 | 0.257 | -0.139 | -0.0818 |

Source: PubChem BioAssay
